Screens deposited in PubChem BioAssay by National Center for Advancing Translational Sciences (NCATS).
Shown are actives, neighbours in structure and some others; about 10% of the full set was active somewhere.
NS1 inh – influenza NS1 inhibition. Potency, µM (top dose mostly 46.1 µM), for the others: top-dose activity, positive = more growth. hit rate 0.4% among 270,000; calls by dose curve; also: actives are rising curves; nearly all actives have a fitted effect of over 50% in size
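In this qHTS, NS1 from influenza A is expressed in budding yeast, where it slows growth. Cells are switched from glucose to 2% galactose medium (pH 6.0, -URA), treated with compound, and growth recovery is read at OD600.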
Pf growth 96h – P. falciparum growth inhibition at 96 hours | hit rate 6.9% among 320,000 | P. falciparum luciferase reporter growth, 96 h | Potency, µM (top dose mostly 28.7 µM), without a hit: at the highest dose activity change, negative = inhibition, actives largely listed as inhibitors; also: % is scaled to controls: 0 for no effect and ±100 for the full control effect
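Plates of compound plus infected erythrocytes (2% hematocrit, 0.05% parasitemia final) incubate 96 hours, 37 C, 5% CO2. Detection reagent added; reduced luminescence from the parasites' luciferase reporter flags inhibition.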
Pf growth 48h – P. falciparum growth inhibition at 48 hours (one generation) | P. falciparum luciferase growth in erythrocytes, 48 h | Potency, µM (highest dose often 28.7 µM), inactives show at the highest dose activity change, negative = inhibition, actives largely listed as inhibitors | hit rate 5.9% among 310,000 | AID 504832; also: % is scaled to controls: 0 for no effect and ±100 for the full control effect
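Luciferase-expressing parasites in RBCs, 2% Hct / 0.1% parasitemia final; RPMI 1640 + 0.5% Albumax; 37 C, 5% CO2, one generation; luminescence read-out, lower signal = inhibition.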
SARS PLpro yeast – SARS-CoV PLP inhibition in yeast; AID 485353; hit rate 0.19% among 330,000; Potency, µM (doses to about 32.9 µM), inactives show at the top dose activity, positive = growth rescue, actives largely listed as activators; S. cerevisiae expressing SARS-CoV PLpro, growth rescue; calls by dose curve; also: 0% is about no effect; nearly all actives have a fitted effect of over 55% in size
An asterisk follows results filed as active; ! = not active in a repeat. Unless noted, calls follow the shape of the dose curve; as a rule, active = well fitted inhibition curve with a large enough effect; inconclusive = small, poorly fitted or top-dose-only effect, or another doubt; inactive = no such curve, though single readings can be large or run the other way. Potency is read from the fitted curve at half-maximal effect.

How did CC(=O)N1CCN(CC(=O)c2ccc(Br)cc2)CC1 do in these assays?
NS1 inh: -62.9%; Pf growth 96h: -7.4%; Pf growth 48h: 0.5%; SARS PLpro yeast: -23.2%

How did COc1ccccc1/C=C/C=C1\Oc2c(ccc(O)c2CN(C)C)C1=O do in these assays?
NS1 inh: 17.6%; Pf growth 96h: inconclusive; Pf growth 48h: 2.62µM*; SARS PLpro yeast: -1.7%

Results for CC(C)C[C@H](NC(=O)c1nc[nH]c1C(=O)N[C@@H](CC(C)C)C(=O)OC(C)(C)C)C(=O)OCc1ccccc1 ?
NS1 inh: 15.8%; Pf growth 96h: inconclusive; Pf growth 48h: inconclusive; SARS PLpro yeast: 4.8%

What do the screens show for `COC(=O)c1ccc(CNCC(O)COc2ccc(-c3ccccc3)cc2)cc1` (stereo not drawn)?
NS1 inh: -6.0%; Pf growth 96h: 11.2%; Pf growth 48h: inconclusive; SARS PLpro yeast: -0.6%

What do the screens show for `COC(=O)C1=C(C)N(C2CCCCC2)C(=O)C1`?
NS1 inh: 1.2%; Pf growth 96h: 1.85µM*; Pf growth 48h: 0.6%; SARS PLpro yeast: 0.5%

How did O=C(O)c1sccc1S(=O)(=O)N1CCOCC1 do in these assays?
Pf growth 96h: -6.6%; Pf growth 48h: -21.4%; SARS PLpro yeast: -0.2%

How did O=C(O)CNCC1COc2ccccc2O1 (stereo not drawn) do in these assays?
NS1 inh: -0.1%; Pf growth 96h: 125.6%; Pf growth 48h: -0.4%; SARS PLpro yeast: 5.0%

Results for CCOC(=O)c1ccc(N2C(=O)CC(SCC(N)C(=O)OCC)C2=O)cc1 (stereo not drawn) ?
NS1 inh: -14.6%; Pf growth 96h: 90.3%; Pf growth 48h: 10.4µM*; SARS PLpro yeast: -15.6%

How did Cn1c2ccc(F)cc2c2nnc(SCCN3CCOCC3)nc21 do in these assays?
NS1 inh: -0.6%; Pf growth 96h: 7.6%; Pf growth 48h: 2.8%; SARS PLpro yeast: -0.3%

What do the screens show for `O=C1CN(C(=O)COC(=O)C2CCN(S(=O)(=O)c3ccccc3C(F)(F)F)CC2)c2ccccc2N1`?
NS1 inh: 0.2%; Pf growth 48h: 3.7µM*; SARS PLpro yeast: 1.4%

Results for COc1ccc(Cn2c(CO)cnc2SCC(=O)Nc2cccc(NC(C)=O)c2)cc1 ?
NS1 inh: 7.2%; Pf growth 96h: 14.6%; Pf growth 48h: inconclusive; SARS PLpro yeast: 1.4%

How did Cc1ccc(NC(=O)CCC(=O)N/N=C/c2ccc([N+](=O)[O-])o2)cc1C do in these assays?
NS1 inh: 3.4%; Pf growth 96h: 1.85µM*; Pf growth 48h: 7.38µM*; SARS PLpro yeast: -4.5%

What do the screens show for `CC1(C)N(O)CC(c2cccs2)=[N+]1[O-]`?
NS1 inh: 8.2%; Pf growth 48h: 3.0%; SARS PLpro yeast: 1.0%

How did CCOc1ccc(S(=O)(=O)N2CCN=C2c2ccccc2)c(C)c1C do in these assays?
NS1 inh: -5.2%; Pf growth 96h: -27.4%; Pf growth 48h: -19.8%; SARS PLpro yeast: 2.3%

What do the screens show for `COC(=O)[C@@]1(Cc2ccccc2)[C@H]2C(=O)N(C)C(=O)[C@H]2[C@H]2CN=C(SCc3ccc(Cl)cc3)N21`?
SARS PLpro yeast: 7.5%

Results for CC(C)c1ccccc1S(=O)c1ccccc1C(C)(C)O (stereo not drawn) ?
NS1 inh: -5.9%

What do the screens show for `O=C(Nc1ccccc1)c1ccc(S(=O)(=O)N2CCCCC2)cc1`?
NS1 inh: -30.4%; Pf growth 96h: inconclusive; Pf growth 48h: inconclusive; SARS PLpro yeast: 15.6%

Results for Cc1[nH]n(-c2ccccc2)c(=O)c1/C=N/NC(=O)COc1ccccc1[N+](=O)[O-] ?
NS1 inh: -4.6%; Pf growth 96h: inconclusive; Pf growth 48h: inconclusive; SARS PLpro yeast: 14.1µM*

What do the screens show for `C#CCOCCOCCOCCNc1nc(N2CCN(C(=O)C(Cc3ccc(O)cc3)n3cc(C(N)CC(C)C)nn3)CC2)nc(N2CCN(C(=O)C(Cc3cc4ccccc4[nH]3)n3cc(C(N)Cc4ccc(O)cc4)nn3)CC2)n1` (stereo not drawn)?
NS1 inh: 4.4%; Pf growth 96h: 13.1µM*; Pf growth 48h: inconclusive; SARS PLpro yeast: 0.3%

What do the screens show for `Cn1cccc1Cc1nnc(SCC(=O)N2CCc3ccccc32)n1-c1ccc(F)cc1`?
NS1 inh: -10.3%; Pf growth 96h: 21.2%; Pf growth 48h: -28.8%; SARS PLpro yeast: -11.7%

Results for COC(=O)CNC(=O)C1CCN(S(=O)(=O)c2cccc3nsnc23)CC1 ?
NS1 inh: 11.0%; Pf growth 96h: 13.1µM*; Pf growth 48h: 16.6%; SARS PLpro yeast: inconclusive

How did COc1ccccc1N1CCN(S(=O)(=O)c2ccc3nc(-c4ccccc4)[nH]c3c2)CC1 do in these assays?
NS1 inh: 24.3%; Pf growth 96h: 2.94µM*; Pf growth 48h: -25.4%; SARS PLpro yeast: 28.5%

How did O=C(Nc1ccc2c(c1)CCC2)c1ccc(F)cc1 do in these assays?
NS1 inh: -6.6%; Pf growth 96h: -51.3%; Pf growth 48h: -19.7%; SARS PLpro yeast: -9.1%

How did O=C(Nc1ccncc1)c1c(F)c(F)c(F)c(F)c1F do in these assays?
NS1 inh: -13.3%; Pf growth 96h: -26.0%; Pf growth 48h: 10.4µM*; SARS PLpro yeast: -8.7%

How did COc1cc(O)c(C(CCN2CCCC2)c2ccc3c(c2)OCO3)c(OC)c1 (stereo not drawn) do in these assays?
NS1 inh: -1.2%; Pf growth 96h: 2.94µM*; Pf growth 48h: 2.94µM*; SARS PLpro yeast: -0.6%

Results for O=C(Nc1ccc(-c2csc(Nc3cccc(C(F)(F)F)c3)n2)cc1)c1cc([N+](=O)[O-])cc(C(F)(F)F)c1 ?
NS1 inh: 13.9%; Pf growth 96h: 0.465µM*; Pf growth 48h: 0.828µM*; SARS PLpro yeast: 0.7%

Results for O=c1c(Cc2ccccc2)c(O)nc2n1CCCS2 ?
NS1 inh: -0.2%; Pf growth 96h: 32.7%; SARS PLpro yeast: 2.7%

How did c1ccc2c(c1)CC1CNCc3cccc(c31)S2 (stereo not drawn) do in these assays?
NS1 inh: -12.4%; Pf growth 96h: 10.4µM*; Pf growth 48h: inconclusive; SARS PLpro yeast: -15.2%

Results for COc1cc(NC(=O)COc2ccc(F)cc2)nc(OC)n1 ?
NS1 inh: -16.2%; Pf growth 96h: 13.1µM*; Pf growth 48h: 11.7%; SARS PLpro yeast: -1.4%

Results for Cc1ccc(S(=O)(=O)/N=C2/C=C(Sc3ncn[nH]3)C(=O)c3ccccc32)c(C)c1 ?
NS1 inh: -23.7%; Pf growth 96h: -23.4%; Pf growth 48h: 2.08µM*; SARS PLpro yeast: -78.0%

How did O=C(Nc1ccc(Br)cc1F)c1ccc2c(c1)N(Cc1ccccc1)C(=O)CS2=O (stereo not drawn) do in these assays?
NS1 inh: -45.9%; Pf growth 96h: inconclusive; Pf growth 48h: inconclusive; SARS PLpro yeast: inconclusive

Results for CC1(C)S[C@@H]2[C@H](NC(=O)[C@H](NC(=O)N3CCN(S(C)(=O)=O)C3=O)c3ccccc3)C(=O)N2[C@H]1C(=O)O ?
Pf growth 96h: -11.0%; Pf growth 48h: -13.8%

Results for CCC(=O)Nc1ccccc1N1CCN(c2ccc(F)cc2)CC1 ?
NS1 inh: 8.7%; Pf growth 96h: 1.7%; Pf growth 48h: 1.4%; SARS PLpro yeast: 0.0%

Results for NC(=S)Nc1ccc(F)cc1F ?
NS1 inh: -0.6%; Pf growth 96h: 0.8%; Pf growth 48h: 8.4%; SARS PLpro yeast: 0.3%

What do the screens show for `Cc1cc(C)c(NC(=O)OCCN2CCOCC2)c(C)c1`?
NS1 inh: 0.7%; Pf growth 96h: 0.233µM*; Pf growth 48h: 2.2%; SARS PLpro yeast: 1.4%

Results for O=C(NCC(c1ccco1)N1CCCCC1)c1cccs1 (stereo not drawn) ?
SARS PLpro yeast: 6.0%
